# Reference: PubChem BioAssay (NCATS)
# Where “and” joins values, the source holds several entries; their conditions need not be identical. Identical values can stand only once. Values without a mark were called inactive. Records with an inconclusive call do not appear. Calls of active or inactive are those of the source. Unless noted, calls follow the shape of the dose curve; as a rule, active = well fitted inhibition curve with a large enough effect; inconclusive = small, poorly fitted or top-dose-only effect; inactive = flat fitted curve, though single readings scatter.
# How the values were obtained:
# [1] = Drug repurposing screens with cells derived from glioblastoma tumor samples (AID 1345199); settings: GBM patient neurospheres viability, ATP luminescence, 48 h; also: nearly all actives have a fitted effect of over 40% in size; also: potency is read from the fitted curve at half-maximal effect; as to activity, negative = cell killing: % is scaled to controls: 0 for no effect and ±100 for the full control effect
# Summary of the method: (§1)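 Four patient lines of CD133+ GBM neurospheres were screened at several concentrations; hits were retested in those lines plus three slower-growing GBM lines, using 48-hour treatment and ATP-based viability.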
# [2] = tested on: astro; assay: as above; settings: viability, ATP luminescence, 48 h; series mostly up to 45.9 µM
# Summary of the method: as §1
# [3] = molecular target: Nuclear receptor subfamily 1 group I member 2 (Rattus norvegicus) (UniProt Q9R1A7); assay: qHTS assay for small molecule activators of the rat pregnane X receptor (rPXR) signaling pathway (AID 651751; call rule not given here; also: 0% is about no effect); settings: rPXR reporter cells, luciferase (One-Glo), 24 h
# [4] = qHTS assay for small molecule activators of the human pregnane X receptor (PXR) signaling pathway (AID 720659; call rule not given here; also: 0% is about no effect); settings: DPX-2 HepG2 CYP3A4-luciferase, 24 h; series mostly up to 92.3 µM
# [5] = at 45.9 µM (top of the series), tumour line B
# [6] = at 45.9 µM (top of the series), tumour line D
# [7] = at 46.1 µM (top of the series), tumour line C
# [8] = at 20 µM (top of the series), tumour line C
# [9] = at 21.2 µM (top of the series), tumour line B
# [10] = at 21.2 µM (top of the series), tumour line D
# [11] = at 46 µM (top of the series), tumour line A
# Nuclear receptor subfamily 1 group I member 2 (Rattus norvegicus), sequence (Q9R1A7 whole entry, looked up): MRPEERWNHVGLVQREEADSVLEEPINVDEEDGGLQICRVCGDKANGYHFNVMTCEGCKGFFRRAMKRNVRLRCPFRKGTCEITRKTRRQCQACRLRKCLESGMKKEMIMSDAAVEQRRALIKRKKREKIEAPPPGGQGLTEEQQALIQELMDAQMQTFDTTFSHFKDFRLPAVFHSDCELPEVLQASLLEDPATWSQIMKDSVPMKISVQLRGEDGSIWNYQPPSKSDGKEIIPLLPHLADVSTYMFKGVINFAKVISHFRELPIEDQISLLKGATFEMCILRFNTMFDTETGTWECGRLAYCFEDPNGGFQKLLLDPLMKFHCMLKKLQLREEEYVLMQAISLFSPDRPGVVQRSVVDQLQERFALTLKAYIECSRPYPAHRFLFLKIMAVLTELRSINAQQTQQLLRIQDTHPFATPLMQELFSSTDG
smiles,measurement,setting,value
Clc1ccc(C2(Cn3cncn3)OCCO2)c(Cl)c1,"activity, negative = cell killing",[1]; [5],-15.5%
same,"activity, negative = cell killing",[1]; [6],0.916%
same,"activity, negative = cell killing",[1]; [7],-23.5%
same,Potency,[2],inactive
CCC1(CC)C(=O)NC(=O)N(C)C1=O,"activity, negative = cell killing",[1]; [5],-3.71%
same,"activity, negative = cell killing",[1]; [6],-23.6%
same,"activity, negative = cell killing",[1]; [7],-31.1%
same,Potency,[2],inactive
CC(=O)OC1CN2CCC1CC2 (stereo not drawn),"activity, negative = cell killing",[1]; [5],-1.18%
same,"activity, negative = cell killing",[1]; [6],12%
same,"activity, negative = cell killing",[1]; [7],-1.09%
same,Potency,[2],inactive
CNC1(c2ccccc2Cl)CCCCC1=O (stereo not drawn),"activity, negative = cell killing",[1]; [5],-12.1% and -12.4%
same,"activity, negative = cell killing",[1]; [6],-13.4% and -12.7%
same,"activity, negative = cell killing",[1]; [7],-5.45%
same,Potency,[2],inactive
CC(=O)O[C@H]1CC[C@H]2[C@@H]3CCC4=CC(=O)CCC4=C3C=C[C@]12C,"activity, negative = cell killing",[1]; [5],-12.7%
same,"activity, negative = cell killing",[1]; [6],-6.7%
same,"activity, negative = cell killing",[1]; [7],-16.1%
same,Potency,[2],inactive
CCOP(=O)(OCC)O/C(=C/Cl)c1ccc(Cl)cc1Cl,"activity, negative = cell killing",[1]; [5],-17.8%
same,"activity, negative = cell killing",[1]; [6],-23.4%
same,Potency,[1]; tumour line A,12.6 µM (active)
same,Potency,[2],inactive
NCC(O)c1cccc(O)c1 (stereo not drawn),"activity, negative = cell killing",[1]; [5],-9.47%
same,"activity, negative = cell killing",[1]; [6],-16.5%
same,"activity, negative = cell killing",[1]; [7],-10.7%
same,Potency,[2],inactive
CCNC1(c2cccs2)CCCCC1=O (stereo not drawn),"activity, negative = cell killing",[1]; [8],-10.7%
same,"activity, negative = cell killing",[1]; [9],2.65%
same,"activity, negative = cell killing",[1]; [10],-6.43%
same,Potency,[2],inactive
CCCC(C)C1(CC)C(=O)NC(=O)NC1=O (stereo not drawn),"activity, negative = cell killing",[1]; [5],-11.9%
same,"activity, negative = cell killing",[1]; [6],0.152%
same,"activity, negative = cell killing",[1]; [7],-8.48%
same,Potency,[2],inactive
CCC1(c2ccccc2)C(=O)NC(=O)N(C(=O)c2ccccc2)C1=O (stereo not drawn),"activity, negative = cell killing",[1]; [5],-17.6%
same,"activity, negative = cell killing",[1]; [6],-13.8%
same,"activity, negative = cell killing",[1]; [7],-23.5%
same,Potency,[2],inactive
O=C(NC(=O)c1c(F)cccc1F)Nc1ccc(Cl)c(Oc2ncc(C(F)(F)F)cc2Cl)c1,"activity, negative = cell killing",[1]; [5],-0.522%
same,"activity, negative = cell killing",[1]; [6],-21.9%
same,"activity, negative = cell killing",[1]; [7],-19.8%
same,Potency,[2],inactive
C[C@]12CC[C@H]3[C@@H](CC[C@@]45O[C@@H]4C(O)=C(C#N)C[C@]35C)[C@@H]1CC[C@@H]2O,"activity, negative = cell killing",[1]; [5],0.146%
same,"activity, negative = cell killing",[1]; [6],-21.9%
same,"activity, negative = cell killing",[1]; [7],-5.72%
same,Potency,[2],inactive
C#CC(C)(O)CC (stereo not drawn),"activity, negative = cell killing",[1]; [5],-22.2%
same,"activity, negative = cell killing",[1]; [6],-11.4%
same,"activity, negative = cell killing",[1]; [7],-2.82%
same,Potency,[2],inactive
C[C@]12CC[C@H]3[C@@H](CCC4=C(O)C(=O)CC[C@@H]43)[C@@H]1CC[C@@H]2OC(=O)CCC1CCCC1,"activity, negative = cell killing",[1]; [5],-11.4%
same,"activity, negative = cell killing",[1]; [6],-14.1%
same,"activity, negative = cell killing",[1]; [7],-19.8%
same,Potency,[2],inactive
O=C(OCCN1CCCCC1)C(O)(c1ccccc1)c1ccccc1,"activity, negative = cell killing",[1]; [5],-11.1%
same,"activity, negative = cell killing",[1]; [6],-8.82%
same,"activity, negative = cell killing",[1]; [7],-26.9%
same,Potency,[2],inactive
O=C(CS(=O)C(c1ccccc1)c1ccccc1)NO (stereo not drawn),"activity, negative = cell killing",[1]; [5],-1.04%
same,"activity, negative = cell killing",[1]; [11],-19.6%
same,"activity, negative = cell killing",[1]; [7],-22%
same,Potency,[2],inactive
C[C@]12CCC(=O)C=C1C=C[C@@H]1[C@@H]2CC[C@@]2(C)[C@H]1CC[C@@]2(O)CCC(=O)O,"activity, negative = cell killing",[1]; [8],15.7%
same,"activity, negative = cell killing",[1]; [9],-2.69%
same,"activity, negative = cell killing",[1]; [10],-8.65%
same,Potency,[2],inactive
CC[N+](C)(CC)CCOC(=O)C(O)(c1ccccc1)c1ccccc1,"activity, negative = cell killing",[1]; [5],-10.1%
same,"activity, negative = cell killing",[1]; [6],-2.57%
same,"activity, negative = cell killing",[1]; [11],-29.2%
same,Potency,[2],inactive
O=C1CN(O)C(c2ccccc2)=c2cc(Cl)ccc2=N1,"activity, negative = cell killing",[1]; [5],-13.2%
same,"activity, negative = cell killing",[1]; [6],-10.4%
same,"activity, negative = cell killing",[1]; [7],-13.2%
same,Potency,[2],inactive
c1csc(C2(N3CCCCC3)CCCCC2)c1,"activity, negative = cell killing",[1]; [5],-10.4%
same,"activity, negative = cell killing",[1]; [6],-7.27%
same,"activity, negative = cell killing",[1]; [7],-24.6%
same,Potency,[2],inactive
C=CCN1CC[C@]23c4c5ccc(O)c4O[C@H]2[C@@H](O)C=C[C@H]3[C@H]1C5,"activity, negative = cell killing",[1]; [5],-22.5%
same,"activity, negative = cell killing",[1]; [6],3.8%
same,"activity, negative = cell killing",[1]; [7],-4.91%
same,Potency,[2],inactive
C=CCN(C1=NCCN1)c1c(Cl)cccc1Cl,"activity, negative = cell killing",[1]; [5],-5.59%
same,"activity, negative = cell killing",[1]; [6],-0.731%
same,"activity, negative = cell killing",[1]; [7],-15.8%
same,Potency,[2],inactive
CCC(=O)O[C@@](Cc1ccccc1)(c1ccccc1)[C@@H](C)CN(C)C,"activity, negative = cell killing",[1]; [8],2.51%
same,"activity, negative = cell killing",[1]; [9],-6.39%
same,"activity, negative = cell killing",[1]; [10],-21.4%
same,Potency,[2],inactive
Cc1ccccc1-n1c(CF)nc2ccc(N)cc2c1=O,"activity, negative = cell killing",[1]; [5],-13.6%
same,"activity, negative = cell killing",[1]; [6],0.0058%
same,"activity, negative = cell killing",[1]; [7],-23.5%
same,Potency,[2],inactive
O=C1C=C2C=C[C@@H]3C[C@@]2(O1)[C@H]1CCCCN31,Potency,[2],17.8 µM (active)
C=CCN=C=S,"activity, negative = cell killing",[1]; [5],-6.51%
same,"activity, negative = cell killing",[1]; [6],-10.4%
same,"activity, negative = cell killing",[1]; [7],6.26%
same,Potency,[2],inactive
same,max response,[3],3.71%
same,outcome,[4],inactive
